± gives the standard deviation.
Test system: MILI (PIWIL2) piRISC loaded with L1MC piRNA (26 nt)
Test: pre-steady-state target cleavage rate (min^-1); guide: L1MC piRNA 5'p-UAACUAAAUACUAUGCAAGCUGUAGG; MIWI and MILI are mouse PIWI proteins and EfPiwi is from a freshwater sponge; tags in brackets are library labels; higher = faster piRNA-guided slicing of the target
Conditions: auxiliary factor: 500 nM mouse GTSF1
Outline: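 In HEPES–potassium acetate buffer at 33 °C, […] transcribed, DNA-blocked target RNA library was mixed with 1 nM active affinity-purified piRISC carrying one synthetic guide, with or without 500 nM GTSF1 partner protein, for 0–8 or 0–960 min. Uncleaved targets were sequenced and normalised to depth and to weakly complementary targets; three trials were pooled and k3 was capped at 0.0001 min^-1. The pre-steady-state cleavage rate followed from a burst-and-steady-state fit.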
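Further: 1 nM active piRISC with 0.1 nM target library at 33 °C single turnover.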

Sequence | pre-steady-state target cleavage rate
UCCUGGAUGUCGUUGCAUAGUACUUAGUUA | 0.0399 ± 0.011
UCCUGGAUCAGCUUAGCAUAGUAUUUAGUUA | 0.232 ± 0.018
UCCUCCUACAGGCUUGCAUAGUAUUUAGUUA | 0.268 ± 0.019
UCCUCCUACAGCCUUGCAUAGUAUUUAGUUA | 0.262 ± 0.019
UCCUGGAUGAGCUUGCAUAGUAUUUUGUUA | 0.204 ± 0.04
UCCUCCUACAGCUUGCAUUGUAUAUAGUUA | 0.177 ± 0.018
UCCUGGAUCAGCUUGCAUAGUAUUCAGUUA | 0.179 ± 0.024
UCCUCCUACAGCUUGCAUUGUAUUUUGUUA | 0.0994 ± 0.015
UCCUGGUACAGCUUGGAUAGUAUAUAGUUA | 0.316 ± 0.065
UCCUGCUACAGCUUGCAUUGUAUUUAGUAA | 0.176 ± 0.018
UCCUGGAUGUGCUUGCAUAGUAGUUAGUUA | 0.0647 ± 0.01
UCCUCCUACAGCUUGCAUAGUAGUUAGUUA | 0.192 ± 0.026
UCCUGGAUGAGCUUGCAUAUUAUUUAGUUA | 0.0637 ± 0.0072
UCCUGGAUCAGCUUGCAUUGUAAUUAGUUA | 0.097 ± 0.011
UCCUCCUAGAGCUUGCAUAGUAUAUAGUUA | 0.249 ± 0.029
UCCUGGUACAGCUUGCAUAGUAUUUAGAUUA | 0.131 ± 0.04
UCCUGGAUGAGCUUCAUAGUAUUUAGUUA | 0.0977 ± 0.012
UCCUGGAUGUCGAUUGCAUAGUAUUUAGUUA | 0.09 ± 0.012
UCCUGCUCACAGCUUGCAUAGUAUUUAGUUA | 0.351 ± 0.019
UCCUGGAUCAGCUUGCAUAGUAUUUAGUUU [g2:g22:cont:t1U] | 0.357 ± 0.019
UCCUGGAUGUGCUUGCAUGGUAUUUAGUUA | 0.086 ± 0.014
UCCUGGAUGAGCUUGCAUAGUAUUUACGUUA | 0.189 ± 0.031
UCCUGGAUCACGAUGCAUAGUAUUUAGUUA | 0.134 ± 0.013
UCCUGGUACAGGUUGCAUAGUAUUAAGUUA | 0.326 ± 0.072

Source: the supplement of paper PMC10338343
